Reference: PubChem BioAssay AID504710 (Sanford-Burnham Center for Chemical Genomics, 2011)
Unmarked numbers belong to inactive results. Calls of active or inactive are those of the source.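 Rule for the calls: active = inhibition reaching about 16% in any single replicate (limit read from the data); inactive = the rest.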

molecular target: Hexokinase HKDC1 (Homo sapiens) (UniProt Q2TB90); assay: HKDC1 hexokinase inhibitors, confirmation, biochemical, single concentration (AID 504710); settings: recombinant HKDC1, G6PDH/diaphorase/resazurin fluorescence; at 20 µM; active compounds read high
Sequence (Q2TB90 whole entry, looked up): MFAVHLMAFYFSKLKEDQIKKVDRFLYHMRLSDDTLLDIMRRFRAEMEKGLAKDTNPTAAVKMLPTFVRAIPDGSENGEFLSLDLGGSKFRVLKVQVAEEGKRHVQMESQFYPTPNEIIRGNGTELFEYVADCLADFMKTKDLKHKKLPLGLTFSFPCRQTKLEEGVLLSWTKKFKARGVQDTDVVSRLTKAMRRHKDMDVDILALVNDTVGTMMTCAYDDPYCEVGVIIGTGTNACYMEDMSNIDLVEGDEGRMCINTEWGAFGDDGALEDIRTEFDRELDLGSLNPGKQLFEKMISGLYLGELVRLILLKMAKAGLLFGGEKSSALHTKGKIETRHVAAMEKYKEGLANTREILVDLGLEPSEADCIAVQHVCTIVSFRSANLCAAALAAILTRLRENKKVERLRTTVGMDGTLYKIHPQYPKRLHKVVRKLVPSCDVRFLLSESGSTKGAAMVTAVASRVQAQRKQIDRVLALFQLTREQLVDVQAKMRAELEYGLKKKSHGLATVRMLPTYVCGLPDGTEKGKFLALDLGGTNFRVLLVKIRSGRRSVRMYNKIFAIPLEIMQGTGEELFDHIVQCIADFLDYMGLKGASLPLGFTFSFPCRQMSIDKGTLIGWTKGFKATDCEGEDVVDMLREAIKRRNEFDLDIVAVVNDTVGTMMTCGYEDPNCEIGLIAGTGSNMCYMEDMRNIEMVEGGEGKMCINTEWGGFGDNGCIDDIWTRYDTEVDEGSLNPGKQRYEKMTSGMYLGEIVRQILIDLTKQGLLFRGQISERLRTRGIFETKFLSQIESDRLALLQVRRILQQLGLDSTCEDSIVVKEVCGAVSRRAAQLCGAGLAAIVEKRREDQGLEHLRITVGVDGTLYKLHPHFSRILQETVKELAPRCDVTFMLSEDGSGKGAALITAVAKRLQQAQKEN

Compound | inhibition
COC(=O)C1CN(C#N)N(c2ccc(Cl)cc2)C12c1ccccc1-c1ccccc12 (stereo not given) | 73.6% (active)
Cn1c(=O)c2c(nc(N/N=C/c3c(O)n(C4CCCCC4)c(=S)[nH]c3=O)n2C)n(C)c1=O | -49.5%
COC(=O)[C@@H]1[C@@H](C(=O)OC)C2(c3ccccc3-c3ccccc32)N(c2ccc(Cl)cc2)N1C#N | 43.1% (active)
Cc1ccc(N2C(=O)NC(=O)/C(=C\c3cc(C)n(-c4sc5c(c4C#N)CCCC5)c3C)C2=O)cc1 | 77.3% (active)
O=C1NC(=S)N(c2ccc(F)cc2)C(=O)/C1=C\c1ccoc1 | 55.2% (active)
CCN(CC)CCCNC(=O)c1c(O)c2ccccc2n(Cc2ccccc2)c1=O | -37.1%
COc1ccc(OC)c(N2C(=O)/C(=C/c3ccco3)C(=O)NC2=S)c1 | 77.4% (active)
CC(=O)OC1C2(CC3N4C(=O)C5(CO)SSC4(CC31O)C(=O)N5C)OC(C)C(C)(C)C2=O (stereo not given) | -77%
Cc1cccc(N2C(=O)NC(=O)/C(=C\c3ccc4c(c3)CCCN4Cc3ccccc3)C2=O)c1 | 45.2% (active)
CCOC(=O)c1c(-n2c(C)cc(C=C3C(=O)NC(=S)NC3=O)c2C)sc2c1CCCC2 | 61% (active)
COC(=O)C1=C(C(=O)OC)SC2(S1)C(C(=O)OC)=C(C(=O)OC)Sc1c2ssc1=O | -88.9%
COC(=O)C[C@]1(C(=O)OC)CN(C#N)N(c2ccc(Cl)cc2)C12c1ccccc1-c1ccccc12 | 62.4% (active)
Cc1cc(/C=C2\C(=O)NC(=O)N(c3ccc(Cl)cc3)C2=O)c(C)n1-c1sc2c(c1C#N)CCCC2 | 56.4% (active)
COc1cc2c(cc1OC)-c1c(OC)c(OC)c(OC)c3ccnc(c13)C2=O | 57.5% (active)
CC[C@H](C)/C=C(C)/C=C/C1=CC2=C(Cl)C(=O)[C@@](C)(OC(C)=O)C(=O)C2=CO1 | 45.8% (active)
Cc1cccc(N2C(=O)NC(=O)/C(=C\c3cc(C)n(-c4sc5c(c4C#N)CCCC5)c3C)C2=O)c1C | 54.9% (active)
O=c1c2ccccc2[se]n1-c1ccccc1 | 5.01% (active)
CC(=NNC(=S)N1CC2CCC(CC2)C1)c1nccs1 | -42.1%
Cc1ccc2c(C)c3ccc4ccccc4c3c[n+]2c1 | -65.5%
Nc1c(Br)cc2c3c(cccc13)-c1ccccc1-2 | 51.2% (active)
